Reference: PubChem BioAssay (NCATS)
Results filed as inconclusive are left out. Active and inactive are the calls of the source. Unless noted, the call rests on the fitted dose curve; in most records, active means well fitted curve in the direction sought with a large enough effect; inconclusive means small, poorly fitted or top-dose-only effect, or another doubt; inactive means no such curve, though single readings can be large; an effect the other way counts as inactive or inconclusive.

Legend:
[1] = Nrf2 qHTS screen for inhibitors: Validation (AID 493153); conditions: Potency: luciferase luminescence; viability change: measured here: cytotoxicity max response
Summary of the method: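 A549 cells carrying an ARE-driven firefly luciferase reporter, in 5% FBS OPTI-MEM, were treated with compounds in concentration-response for 18-24 h at 37°C. Viability was read by CellTiter-Fluor fluorescence, then Nrf2 activity by luciferase luminescence.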

[2] = qHTS for Inhibitors of Cell Surface uPA Generation: Validation Assay (AID 493164);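 further: RAW 264.7 macrophage cells exposed to compound for 18 h; 0% is about no effect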
Summary of the method: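 RAW 264.7, 4000 cells/well, o/n plating; cpd 7-pt 1:5 dilution 2.45 nM–38.3 uM final; 18 h, 37 C/5% CO2; ATP-Lite, 5 s luminescence exposure.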

[3] = biological target: Galactokinase (Homo sapiens) (UniProt P51570); assay: qHTS Validation Assay for Inhibitors of Human Galactokinase (GALK) (AID 493189); further: 0% is about no effect
Sequence of Galactokinase (Homo sapiens) (P51570 whole entry, looked up): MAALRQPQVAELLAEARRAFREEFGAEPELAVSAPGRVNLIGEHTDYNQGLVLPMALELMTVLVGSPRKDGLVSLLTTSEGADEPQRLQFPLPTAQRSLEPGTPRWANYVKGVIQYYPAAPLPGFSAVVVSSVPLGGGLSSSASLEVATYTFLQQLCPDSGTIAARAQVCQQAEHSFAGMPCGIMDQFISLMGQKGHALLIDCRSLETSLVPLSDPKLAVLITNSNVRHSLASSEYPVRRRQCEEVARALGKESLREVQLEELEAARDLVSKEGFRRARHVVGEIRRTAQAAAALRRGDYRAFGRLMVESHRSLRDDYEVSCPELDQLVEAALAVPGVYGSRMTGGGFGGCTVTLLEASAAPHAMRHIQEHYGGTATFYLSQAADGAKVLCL
Summary of the method: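 Luminescence from leftover ATP (Kinase-Glo Plus, 10 min) served as read-out after a 1 h room-temperature reaction of 5 nM GALK, 100 uM galactose and 35 uM ATP at pH8.0.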

[4] = biological target: Peptidyl-prolyl cis-trans isomerase NIMA-interacting 1 (Homo sapiens) (UniProt Q13526); assay: qHTS Validation Assay to Find Inhibitors of Pin1 (AID 504536; active means well fitted inhibition curve with a large enough effect in the polarisation, with a control signal flat, not every such curve was filed as active; the % refers to the polarisation;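 further: 0% = full Pin1 enzyme wells and -100% = no-enzyme wells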)
Sequence of Peptidyl-prolyl cis-trans isomerase NIMA-interacting 1 (Homo sapiens) (Q13526 whole entry, looked up): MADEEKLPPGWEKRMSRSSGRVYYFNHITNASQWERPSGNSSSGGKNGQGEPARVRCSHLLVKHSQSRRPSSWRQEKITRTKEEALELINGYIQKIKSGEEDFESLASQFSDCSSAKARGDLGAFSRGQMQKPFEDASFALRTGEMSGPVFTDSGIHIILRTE
Summary of the method: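 Fluorescence polarization competition: compounds (titration) displace HiFluor-488-labeled Pin1-1b peptide from Pin1 (0.3 uM final) in pH 7.5 HEPES buffer with DTT, 10 min at room temperature; %Activity normalized to no-enzyme wells, curves fitted.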

[5] = biological target: Phosphoglycerate kinase, glycosomal (Trypanosoma brucei brucei) (UniProt P07378); assay: qHTS Validation Assay to Find Inhibitors of Phosphoglycerate Kinase (AID 504547);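 further: control wells lack PGK and mark full inhibition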
Summary of the method: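 Inhibition of the enzyme is judged by a Kinase-Glo Plus luminescent signal following a one-hour incubation at room temperature. Because 1,3-BPG is unstable, it is made in situ by GAPDH at 100nM final; no-PGK wells define the baseline.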

[6] = biological target: phosphoglycerate mutase (Leishmania major) (UniProt Q4Q090); assay: qHTS Validation Assay to Find Inhibitors of Phosphoglycerate Mutase (AID 504548); further: series mostly up to about 58 µM; on the % scale 0 is the no-effect control and ±100 the full control effect
Sequence of phosphoglycerate mutase (Leishmania major) (Q4Q090 1-553): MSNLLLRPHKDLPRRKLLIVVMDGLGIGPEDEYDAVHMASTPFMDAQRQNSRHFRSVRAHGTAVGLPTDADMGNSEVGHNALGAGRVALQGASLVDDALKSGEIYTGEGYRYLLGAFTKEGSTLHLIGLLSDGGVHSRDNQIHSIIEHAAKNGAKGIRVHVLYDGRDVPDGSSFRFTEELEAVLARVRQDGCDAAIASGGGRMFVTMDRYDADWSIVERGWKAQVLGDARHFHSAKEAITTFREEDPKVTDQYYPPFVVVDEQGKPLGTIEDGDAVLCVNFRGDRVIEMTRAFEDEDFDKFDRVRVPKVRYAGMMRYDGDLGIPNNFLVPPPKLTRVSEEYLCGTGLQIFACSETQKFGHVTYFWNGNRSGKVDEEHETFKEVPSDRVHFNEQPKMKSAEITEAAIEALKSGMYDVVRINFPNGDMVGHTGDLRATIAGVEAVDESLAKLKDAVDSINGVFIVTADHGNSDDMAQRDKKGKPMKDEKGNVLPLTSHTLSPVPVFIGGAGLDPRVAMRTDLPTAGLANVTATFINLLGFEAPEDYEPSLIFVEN
Summary of the method: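 Lm PGAM at 1.25 nM final with substrate in 100 mM TEA pH 7.6, 5 mM MgCl2, 0.01% Tween-20; 45 min at room temperature. Kinase-GloPlus added, 10 min, end-point luminescence read.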

[7] = Inducers of the Endoplasmic Reticulum Stress Response (ERSR) in human glioma: Validation (AID 504836); further: 0% is about no effect
Summary of the method: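 ERSR induction read as luciferase luminescence (Bright-Glo, 10 min at room temperature) in stably transfected human U87-MG glioma cells exposed to compounds for 16 h, using GRP78 as sensor.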

[8] = biological target: Ubiquitin carboxyl-terminal hydrolase 1 (Homo sapiens) (UniProt O94782); assay: Inhibitors of USP1/UAF1: Pilot qHTS (AID 504865);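 further: rhodamine fluorescence freed from ubiquitin-rhodamine substrate followed over time; top concentration of the series differs between compounds; on the % scale 0 is the no-effect control and ±100 the full control effect; nearly all actives have a fitted effect of over 35% in size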
Sequence of Ubiquitin carboxyl-terminal hydrolase 1 (Homo sapiens) (O94782 whole entry, looked up): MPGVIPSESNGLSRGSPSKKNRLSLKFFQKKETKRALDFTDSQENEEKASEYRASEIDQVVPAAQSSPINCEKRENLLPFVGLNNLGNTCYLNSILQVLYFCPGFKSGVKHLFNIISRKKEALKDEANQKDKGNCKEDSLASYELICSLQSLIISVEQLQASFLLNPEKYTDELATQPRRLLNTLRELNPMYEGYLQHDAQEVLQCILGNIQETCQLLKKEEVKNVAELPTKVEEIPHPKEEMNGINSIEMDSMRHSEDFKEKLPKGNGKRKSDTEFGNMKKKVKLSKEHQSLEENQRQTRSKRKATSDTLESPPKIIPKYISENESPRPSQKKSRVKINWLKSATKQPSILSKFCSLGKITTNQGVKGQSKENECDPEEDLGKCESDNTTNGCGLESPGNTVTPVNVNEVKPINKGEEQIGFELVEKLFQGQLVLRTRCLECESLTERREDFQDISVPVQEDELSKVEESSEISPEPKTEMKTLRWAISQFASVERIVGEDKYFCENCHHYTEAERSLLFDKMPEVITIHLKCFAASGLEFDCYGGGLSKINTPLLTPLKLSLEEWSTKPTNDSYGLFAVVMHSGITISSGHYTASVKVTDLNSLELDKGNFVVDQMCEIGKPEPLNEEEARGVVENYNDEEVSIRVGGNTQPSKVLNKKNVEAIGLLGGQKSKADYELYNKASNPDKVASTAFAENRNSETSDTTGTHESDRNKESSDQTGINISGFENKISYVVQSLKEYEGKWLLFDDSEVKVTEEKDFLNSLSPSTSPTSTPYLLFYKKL
Summary of the method: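 1nM USP1/UAF1 + cpd, 15 min RT; start w/ Ub-Rho 150nM final; kinetic FL 480/540 nm, 6 reads q60 s. Buffer 50mM HEPES pH 7.8, 0.5mM EDTA, 1mM TCEP, 0.01% Tween-20, 0.1 mg/ml BSA.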

[9] = qHTS for Inhibitors of ATXN expression: Validation of Cytotoxic Assay (AID 588349); further: on the % scale 0 is the no-effect control and ±100 the full control effect
Summary of the method: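 HEK293 cells were dosed with titrated compounds for 72 hr at 37 degrees C. Viability was read by CellTiter Glo luminescence, with intracellular ATP as the marker of cell survival.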

[10] = qHTS for Inhibitors of ATXN expression: Validation (AID 588378); further: series mostly up to about 57 µM; on the % scale 0 is the no-effect control and ±100 the full control effect; nearly all actives have a fitted effect of over 75% in size
Summary of the method: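 Cells: HEK293-ATXN2-FFLuc, phenol-red free DMEM, 2 h attachment. Compound pin-transfer, 24 h, 37 degrees C, 5% CO2. CellTiter-Fluor 30 min, Ex405/Em525; Bright-Glo 5 min, luminescence 2 s exposure.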

[11] = biological target: Voltage-gated inwardly rectifying potassium channel KCNH2 (Homo sapiens) (UniProt Q12809); assay: qHTS Assay for Small Molecule Inhibitors of the Human hERG Channel Activity (AID 588834);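 further: top concentration of the series differs between compounds; on the % scale 0 is the no-effect control and ±100 the full control effect; lower thallium flux fluorescence means stronger hERG block; nearly all actives have a fitted effect of over 50% in size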
Sequence of Voltage-gated inwardly rectifying potassium channel KCNH2 (Homo sapiens) (Q12809 whole entry, looked up): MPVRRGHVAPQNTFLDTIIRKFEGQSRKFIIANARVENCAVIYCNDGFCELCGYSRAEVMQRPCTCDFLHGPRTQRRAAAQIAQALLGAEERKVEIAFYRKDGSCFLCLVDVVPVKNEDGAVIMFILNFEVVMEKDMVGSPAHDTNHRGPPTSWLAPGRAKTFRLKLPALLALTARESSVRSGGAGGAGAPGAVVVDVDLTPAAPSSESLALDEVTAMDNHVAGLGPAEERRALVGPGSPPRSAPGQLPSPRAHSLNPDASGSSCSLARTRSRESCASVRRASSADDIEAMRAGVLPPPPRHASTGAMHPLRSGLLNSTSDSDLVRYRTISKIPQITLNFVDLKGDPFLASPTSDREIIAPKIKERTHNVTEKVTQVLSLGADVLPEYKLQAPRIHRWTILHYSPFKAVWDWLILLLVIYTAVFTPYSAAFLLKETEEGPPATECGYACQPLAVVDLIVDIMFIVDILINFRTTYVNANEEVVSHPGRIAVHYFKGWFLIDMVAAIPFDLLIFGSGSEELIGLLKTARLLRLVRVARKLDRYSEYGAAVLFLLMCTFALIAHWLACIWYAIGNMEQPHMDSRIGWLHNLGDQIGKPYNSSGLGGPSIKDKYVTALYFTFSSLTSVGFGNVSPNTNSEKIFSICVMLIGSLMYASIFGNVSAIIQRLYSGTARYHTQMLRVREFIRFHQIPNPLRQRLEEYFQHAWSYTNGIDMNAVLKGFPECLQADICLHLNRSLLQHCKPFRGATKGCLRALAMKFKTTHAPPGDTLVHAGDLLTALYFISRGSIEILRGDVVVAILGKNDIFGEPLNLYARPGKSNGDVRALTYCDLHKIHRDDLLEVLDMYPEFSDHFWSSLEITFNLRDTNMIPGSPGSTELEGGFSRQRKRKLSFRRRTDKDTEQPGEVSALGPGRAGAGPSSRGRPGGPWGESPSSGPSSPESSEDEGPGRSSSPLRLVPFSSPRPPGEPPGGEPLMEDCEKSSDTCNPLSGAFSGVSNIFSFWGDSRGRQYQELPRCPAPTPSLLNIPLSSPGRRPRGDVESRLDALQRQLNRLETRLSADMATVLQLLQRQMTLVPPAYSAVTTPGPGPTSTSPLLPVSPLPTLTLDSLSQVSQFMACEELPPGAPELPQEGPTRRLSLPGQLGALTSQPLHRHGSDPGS
Summary of the method: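 Concentration-response qHTS measuring drop in thallium-sensitive dye signal. U2OS cells carrying BacMam hERG; compound exposure ~10 min, then stimulation buffer and 2 min read at 1 sec intervals.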

[12] = biological target: Glutaminase kidney isoform, mitochondrial (Homo sapiens) (UniProt O94925); assay: qHTS for Inhibitors of Glutaminase (GLS): LOPAC Validation (AID 624146);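 further: glutamate product detected by oxidase and peroxidase coupled Amplex red fluorescence gain; series mostly up to about 46 µM; on the % scale 0 is the no-effect control and ±100 the full control effect; nearly all actives have a fitted effect of over 60% in size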
Summary of the method: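 Assay buffer: 45 mM KH2PO4 pH 8.2, 0.02% Tween-20. hKGA acts on L-glutamine (1 mM solution added); product glutamate is reported by an oxidase/peroxidase Amplex Red coupling, with fluorescence taken at baseline and 30 min.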

[13] = qHTS of Trypanosoma Brucei Inhibitors: LOPAC Validation (AID 624147); further: 0% is about no effect
Summary of the method: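 Luminescence from Kinase-Glo Plus, added after a 45-minute room-temperature reaction, served as the end-point read-out. The enzyme and substrate were preincubated with compound before ADP (130 uM final) initiated turnover. Concentration-effect curves came from normalized qHTS data.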

[14] = biological target: Glucagon-like peptide 1 receptor (Homo sapiens) (UniProt P43220); assay: qHTS of GLP-1 Receptor Agonists: LOPAC Validation (AID 624148);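 further: luminescence from a luciferase reporter switched on by cAMP; 0% is about no effect; higher luminescence signal means agonism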
Sequence of Glucagon-like peptide 1 receptor (Homo sapiens) (P43220 whole entry, looked up): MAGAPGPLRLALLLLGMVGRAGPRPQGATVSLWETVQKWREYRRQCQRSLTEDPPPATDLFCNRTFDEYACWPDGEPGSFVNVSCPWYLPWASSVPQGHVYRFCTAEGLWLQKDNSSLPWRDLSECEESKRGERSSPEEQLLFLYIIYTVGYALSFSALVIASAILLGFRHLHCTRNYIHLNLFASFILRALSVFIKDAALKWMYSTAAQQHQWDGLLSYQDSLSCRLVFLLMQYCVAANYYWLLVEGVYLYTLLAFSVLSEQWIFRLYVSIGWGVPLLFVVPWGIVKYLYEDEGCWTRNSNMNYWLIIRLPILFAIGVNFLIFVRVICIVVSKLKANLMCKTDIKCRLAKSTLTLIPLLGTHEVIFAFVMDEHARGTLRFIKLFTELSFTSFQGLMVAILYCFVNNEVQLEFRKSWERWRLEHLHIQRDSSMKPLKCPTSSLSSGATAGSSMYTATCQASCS
Summary of the method: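 Agonism scored as increased luciferase luminescence driven by cAMP in HEK293 clones carrying GLP-1R. Cells settled 12 hours, received compound for 4-6 hr at 37 deg C, 5% CO2, and were read after 12 min detection reagent at RT.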

[15] = qHTS of Nrf2 Activators: LOPAC Validation (AID 624149); further: 0% is about no effect
Summary of the method: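 AREc32 cells carrying an ARE-driven firefly luciferase were grown overnight in OPTI-MEM with 5% FBS, then exposed to compounds for 24 hr at 37 deg C. Luciferase signal was read after 30 min with Steady-Glo at RT.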

[16] = HTS Assay for Allosteric Antagonists of the Human D2 Dopamine Receptor: Hit Validation in HTRF (AID 624455);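 further: stable D1 dopamine receptor cell line scored for blocking the D1 response; on the % scale 0 is the no-effect control and ±100 the full control effect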
Summary of the method: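 Hits were examined in an HTRF assay using cells stably expressing the D1 dopamine receptor, scoring inhibition of the D1-mediated response. The preceding primary screen tracked calcium flux after an EC80 dopamine addition in force-coupled, inducible Hek293 Trex D2 cells.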

[17] = biological target: Arylsulfatase A (Homo sapiens) (UniProt P15289); assay: qHTS screen for enhancers of Arylsulfatase A (ASA1): LOPAC Validation Assay (AID 720538); further: 0% is about no effect
Summary of the method: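 Read-out: fluorescence at Ex=525/Em=598 nm after 1N NaOH final stop. Patient fibroblasts carrying ASA-I179S had 48h compound exposure, then 14h room-temperature pNCS hydrolysis (0.5mM final) in lysis buffer. Signal increase = enhanced activity.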

[18] = qHTS for compounds that reverse cellular toxicity of Amyloid beta (A-beta) peptide in yeast: LOPAC Validation Assay (AID 720559);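 further: plate controls were DMSO for no effect and equimolar ferric chloride plus clioquinol rescue for full effect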
Summary of the method: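 OD600 growth readout after 48 hr at 30 C; A-beta-toxic yeast plus pinned compounds in medium. Normalization: DMSO = negative, equimolar FeCl3 + clioquinol = positive.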

[19] = qHTS for Activators of Parkin Expression: LOPAC Validation Assay (NLuc Reporter) (AID 720572;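 further: 0% = DMSO and 100% = positive control compound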)
Summary of the method: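 Parkin promoter-driven FLuc/NLuc neuronal reporter cells; 24 h plating, 7-pt dose response, 24 h at 37 C/5% CO2; FLuc then NanoLuc reagent, 10 min each, luminescence; DMSO/positive control normalized.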

[20] = qHTS for Activators of Parkin Expression: LOPAC Validation Assay (FLuc Reporter) (AID 720573;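 further: 0% = DMSO and 100% = positive control compounds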)
Summary of the method: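 FLuc luminescence read-out from a neuronal line expressing a Parkin-promoter-driven coincidence reporter. Cells treated 24 h at 37 C, 5% CO2 with compounds at 7 concentrations; signal increase normalized to DMSO and positive control.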

[21] = biological target: T1, Hexokinase-4 (Homo sapiens) + Glucokinase regulatory protein (Homo sapiens) (UniProt P35557+Q14397); assay: qHTS assay for inhibitors of recombinant human GCK-GKRP interaction: Diaphorase-coupled assay (AID 743205)
T1 sequence (P35557 whole entry, looked up): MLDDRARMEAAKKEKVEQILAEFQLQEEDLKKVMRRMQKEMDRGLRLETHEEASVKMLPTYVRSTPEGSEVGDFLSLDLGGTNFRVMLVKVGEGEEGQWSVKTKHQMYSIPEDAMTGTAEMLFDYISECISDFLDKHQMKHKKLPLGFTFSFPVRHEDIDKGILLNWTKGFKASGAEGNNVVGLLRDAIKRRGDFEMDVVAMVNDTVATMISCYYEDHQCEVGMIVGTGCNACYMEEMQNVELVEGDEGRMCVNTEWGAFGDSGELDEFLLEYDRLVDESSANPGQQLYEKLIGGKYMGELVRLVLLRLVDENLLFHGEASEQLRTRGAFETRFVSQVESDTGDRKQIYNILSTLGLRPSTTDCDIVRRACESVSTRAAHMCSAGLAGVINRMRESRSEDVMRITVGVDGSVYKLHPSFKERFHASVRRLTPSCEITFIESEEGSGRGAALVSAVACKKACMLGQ
T1 sequence (Q14397 whole entry, looked up): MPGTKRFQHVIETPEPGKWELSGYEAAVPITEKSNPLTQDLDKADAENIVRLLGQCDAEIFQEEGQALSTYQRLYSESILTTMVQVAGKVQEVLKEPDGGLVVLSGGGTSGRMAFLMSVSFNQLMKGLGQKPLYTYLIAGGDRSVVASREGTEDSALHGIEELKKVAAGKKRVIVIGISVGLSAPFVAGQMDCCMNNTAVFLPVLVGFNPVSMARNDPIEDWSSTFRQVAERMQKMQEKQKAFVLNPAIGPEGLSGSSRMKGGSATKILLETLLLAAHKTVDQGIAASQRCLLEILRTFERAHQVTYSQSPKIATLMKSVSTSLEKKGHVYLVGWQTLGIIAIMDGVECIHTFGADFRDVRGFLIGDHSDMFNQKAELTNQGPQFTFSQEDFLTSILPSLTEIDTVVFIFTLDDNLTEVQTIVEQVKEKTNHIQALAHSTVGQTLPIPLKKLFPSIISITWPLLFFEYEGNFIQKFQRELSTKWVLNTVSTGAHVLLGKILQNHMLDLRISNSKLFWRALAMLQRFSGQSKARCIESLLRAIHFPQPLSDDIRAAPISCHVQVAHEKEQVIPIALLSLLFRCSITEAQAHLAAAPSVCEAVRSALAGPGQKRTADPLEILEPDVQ
Summary of the method: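 Resorufin fluorescence (525/590 nm), read each minute over 30 min, reports GCK activity coupled via G6PDH and diaphorase. Reaction: 10 nM GST-GCK, 10 nM FLAG-GKRP, 5 mM glucose, 0.4 mM ATP, 0.15 mM NADP+, 0.1 mM resazurin.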

[22] = biological target: T1, Hexokinase-4 (Homo sapiens) + Glucokinase regulatory protein (Homo sapiens); assay: qHTS assay for inhibitors of recombinant human GCK-GKRP interaction: ADP-Glo assay (AID 743206);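 further: plate controls were DMSO plus enzyme for no effect and no enzyme for full effect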
Summary of the method: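 GST-GCK and FLAG-GKRP (15 nM each in the dispensed mix, with 2 uM S6P) react with 0.4 mM ATP and 5 mM glucose (final) in Hepes pH 7.6 for 60 min at room temperature. ADP is measured by ADP-Glo luminescence.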

[23] = biological target: T1, Hexokinase-4 (Homo sapiens) + Glucokinase regulatory protein (Homo sapiens); assay: qHTS assay for inhibitors of recombinant human GCK-GKRP interaction: HTRF assay (AID 743207);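 further: 0% = DMSO with GCK present and -100% = DMSO wells lacking GCK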
Summary of the method: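 HTRF read-out (ex 320 nm; 615/665 nm emission) after 60 min RT equilibration of 5 nM GST-GCK, 5 nM FLAG-GKRP, 2 uM S6P, compound and anti-FLAG/anti-GST detection antibodies; signal normalized between DMSO wells with and without GCK.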

[24] = qHTS Assay for Identifying Gametocytocidal Compounds (AID 743244);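 further: on the % scale 0 is the no-effect control and ±100 the full control effect; actives lower the fluorescent signal which means gametocytes are killed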; conditions: P. falciparum 3D7 stage III-V gametocytes, alamarBlue, 72 h; max response: stronger effect = lower value
Summary of the method: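 Fluorescence at Ex 525/Em 598 nm, recorded 24 h after alamarBlue addition, reports residual metabolic activity of 3D7 gametocytes (stages III–V) following 72 h compound exposure at 37 °C, 5% CO2.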

[25] = Natriuretic polypeptide receptor (hNpr1) antagonism - Pilot counterscreen GloSensor control cell line (AID 1347045; calls by dose curve; further: series mostly up to about 38 µM; on the % scale 0 is the no-effect control and ±100 the full control effect)
Summary of the method: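 HEK293 cells carrying the GloSensor cGMP sensor (GIP/pGS-40F) were loaded with 2% GloSensor reagent for 2 h, exposed to compounds for 30 min, and then stimulated with 50 uM sodium nitroprusside for 20 min at room temperature.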

[26] = biological target: Atrial natriuretic peptide receptor 1 (Homo sapiens) (UniProt P16066); assay: Natriuretic polypeptide receptor (hNpr1) antagonism - Pilot screen (AID 1347049; calls by dose curve)
Summary of the method: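 Readout is cGMP-driven firefly luciferase luminescence in HEK293 cells carrying hNpr1 and a PDE5-domain GloSensor, read before and 20 min after 0.1 nM hNppA stimulation. Cells had 2% substrate reagent for 2 h and test compound for 30 min.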

[27] = biological target: Atrial natriuretic peptide receptor 2 (Homo sapiens) (UniProt P20594); assay: Natriuretic polypeptide receptor (hNpr2) antagonism - Pilot subtype selectivity assay (AID 1347050; calls by dose curve; further: on the % scale 0 is the no-effect control and ±100 the full control effect)
Summary of the method: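 Pilot selectivity screen against hNpr2: HEK293 cGMP-sensor cells are treated with LOPAC1280 compounds, then with hNppC peptide at 1 nM final. The cGMP-driven luminescence change over 20 min at room temperature is the read-out.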

[28] = biological target: Parathyroid hormone/parathyroid hormone-related peptide receptor (Homo sapiens) (UniProt Q03431); assay: qHTS for PTHR1 Agonists: Optimization Screen against the NCGC LOPAC library (AID 1347079);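 further: GloSensor cAMP luminescence in HEK-293 GP2 cells expressing human PTHR1 with IBMX; 0% is about no effect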
Summary of the method: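 Compounds were tested across a qHTS titration. PTHR1-expressing GP2 cells report cAMP rises via GloSensor luminescence after 1 hr compound exposure at 37C with IBMX present.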

[29] = qHTS for Inhibitors of the Functional Ribonucleoprotein Complex (vRNP) of Lassa (LASV) Arenavirus: LASV Primary Screen - GLuc reporter signal (AID 1347082; calls by dose curve; tested in HEK293 reporter line; further: series mostly up to about 57 µM; on the % scale 0 is the no-effect control and ±100 the full control effect; nearly all actives have a fitted effect of over 60% in size)
[30] = qHTS for Inhibitors of the Functional Ribonucleoprotein Complex (vRNP) of Lassa (LASV) Arenavirus: Viability assay - alamar blue signal for LASV Primary Screen (AID 1347083; calls by dose curve; tested in HEK293 reporter line; further: series mostly up to about 57 µM; on the % scale 0 is the no-effect control and ±100 the full control effect; nearly all actives have a fitted effect of over 80% in size)
[31] = qHTS for Inhibitors of the Functional Ribonucleoprotein Complex (vRNP) of Lymphocytic Choriomeningitis Arenaviruses (LCMV): Viability assay - alamar blue signal for LCMV Primary Screen (AID 1347085; calls by dose curve; tested in HEK293 reporter line; further: series mostly up to about 57 µM; on the % scale 0 is the no-effect control and ±100 the full control effect; nearly all actives have a fitted effect of over 80% in size)
[32] = biological target: Lysine-specific demethylase 5B (Homo sapiens) (UniProt Q9UGL1); assay: Optimization screen for KDM5B Histone Demethylases FDH coupled qHTS against the LOPAC library (AID 1347166); further: 0% is about no effect
Summary of the method: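 KDM5BDeltaAP (200nM final) preincubated 10 min with compound, then 12.5uM H3K4Me3, 25uM a-ketoglutarate, ascorbate, Fe(II), NAD+ and FDH added; 50mM HEPES pH 7.5, 0.01% Tween-20. NADH fluorescence (340/450 nm) change over 30 min, room temperature.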

[33] = Validation qHTS assay for inhibitors of Activation Induced Cytidine Deaminase (AID): UDG Counterscreen signal (AID 1347427); further: 0% is about no effect
Summary of the method: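 Counterscreen read of UDG activity (2 U/mL, 4/3x) in the FRET deamination format with AID (1 uM, 4/3x), DJC20/DJC23 substrates (250 nM, 4x), 4 h at room temperature. NaOH stop, fluorescence at 560 ex/665 em.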

[34] = biological target: Single-stranded DNA cytosine deaminase (Homo sapiens) (UniProt Q9GZX7); assay: Validation qHTS assay for inhibitors of Activation Induced Cytidine Deaminase (AID): AID signal (AID 1347429); further: on the % scale 0 is the no-effect control and ±100 the full control effect
Sequence of Single-stranded DNA cytosine deaminase (Homo sapiens) (Q9GZX7 whole entry, looked up): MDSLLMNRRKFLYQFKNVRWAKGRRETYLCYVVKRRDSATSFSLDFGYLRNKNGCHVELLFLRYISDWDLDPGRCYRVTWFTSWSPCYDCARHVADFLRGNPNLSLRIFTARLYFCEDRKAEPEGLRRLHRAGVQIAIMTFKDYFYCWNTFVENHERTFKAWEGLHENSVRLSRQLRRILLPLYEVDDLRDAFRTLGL
Summary of the method: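 AID and UDG were combined and compounds added at final up to 114 uM, then DJC20/DJC23 FRET substrate was added for 4 hr at room temperature. NaOH was then added for 30 min before fluorescence was read at 540/590 nm.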

[35] = Primary qHTS for inhibitors of La Crosse Virus (LACV) - induced cell death in SH-SY5Y cells (AID 1508616);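 further: top concentration of the series differs between compounds; 0% = infected DMSO wells and 100% = uninfected DMSO wells; higher means more rescue of cells from virus-induced death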
Summary of the method: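 Luminescent ATP readout (ATPLite 1step, 5 min room temperature) measured rescue from LACV-induced death after 6 days of infection at 0.01 MOI; normalized to infected DMSO wells and uninfected DMSO wells.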

[36] = Primary qHTS for small molecule stabilizers of the endoplasmic reticulum resident proteome: Secreted ER Calcium Modulated Protein (SERCaMP) assay (AID 1508630); further: on the % scale 0 is the no-effect control and ±100 the full control effect
Summary of the method: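 GLuc-SERCaMP-expressing SH-SY5Y cells, pretreated 16 h with compound, are challenged with thapsigargin to empty ER calcium stores; after 4 h, coelenterazine is added directly to the medium and luminescence is imaged.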

O=[N+]([O-])c1ccc(O[C@@H]2O[C@H](CO)[C@@H](O)[C@H](O)[C@H]2F)c([N+](=O)[O-])c1
inactive: outcome [2] | outcome [3] | Potency [4] | Potency [5] | outcome [6] | outcome [7] | Potency [8] | outcome [9] | Potency [10] | Potency [11] | outcome [12] | outcome [13] | outcome [14] | outcome [15] | outcome [16] | Potency [17] | outcome [18] | outcome [19] | outcome [20] | outcome [21] | outcome [22] | outcome [23] | max response [24] 12.9% | outcome [25] | outcome [26] | outcome [27] | outcome [28] | Potency [29] | Potency [30] | Potency [31] | outcome [32] | outcome [33] | outcome [34] | outcome [35] | Potency [36]
-9.61%: viability change [1]
